Most compounds without a hit are left out; they make up all but 7.9% or so of the library.
M1 antagonist = antagonists of rat M1 muscarinic receptor. 64,000 tested, 3.4% active. B-score at 10 µM. AID 628, 2007. CHO-M1 cells, Fluo-4 calcium, ACh EC80 antagonist mode; stronger effect = lower value. Muscarinic acetylcholine receptor M1 (Rattus norvegicus), P08482;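 active = calcium fluorescence response, raw or row-and-column corrected B-score, differing from the plate sample mean either way at a set confidence level, mostly lower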
Target sequence (P08482 whole entry, looked up): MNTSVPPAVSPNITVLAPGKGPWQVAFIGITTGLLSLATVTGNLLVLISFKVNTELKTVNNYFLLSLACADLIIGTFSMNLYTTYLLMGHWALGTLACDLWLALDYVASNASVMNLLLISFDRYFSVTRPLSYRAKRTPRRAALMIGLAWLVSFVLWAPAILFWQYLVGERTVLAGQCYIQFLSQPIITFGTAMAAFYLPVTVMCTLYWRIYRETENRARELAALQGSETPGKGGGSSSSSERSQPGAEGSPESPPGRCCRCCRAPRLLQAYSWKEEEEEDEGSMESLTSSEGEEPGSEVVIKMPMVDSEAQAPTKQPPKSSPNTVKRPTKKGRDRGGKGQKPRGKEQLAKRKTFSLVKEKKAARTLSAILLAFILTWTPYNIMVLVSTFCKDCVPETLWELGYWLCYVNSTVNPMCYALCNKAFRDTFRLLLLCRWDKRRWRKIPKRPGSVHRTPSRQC
Cav32 inh = Cav3.2 calcium influx blockers – cell-based, Fluo-4 calcium fluorescence, FDSS, MLSMR library, primary screen | Cav3.2-expressing cells; stronger effect = lower value | B-score at 10 µM | 100,000 tested, 4% active | AID 449739, 2010;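 active = single-dose well whose peak fluorescence ratio is a statistical outlier from its plate by either plate-standardised score or position-corrected B-score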
Her2 expr inh = inhibitors of Her2 protein expression, primary screen, SKBR-3 cells, AlphaScreen, 66K library. AID 645, 2007. HER2 level % of control, % at 10 µM. SKBR-3 HER2 protein level, 18-24 h; stronger effect = lower value. 65,000 tested, 0.69% active. Receptor tyrosine-protein kinase erbB-2 (Homo sapiens), P04626;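 active = HER2 level under 5% of the carrier-only control; inconclusive = no clear call, values can overlap the other calls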;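 also: 100% = DMSO carrier and 0% = 500 nM PU-H71 HSP90 inhibitor; lower value means stronger loss of Her2 protein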
PLAP act = PLAP enzyme activators, biochemical, luminescence, HTS. purified PLAP enzyme, luminescent substrate read-out; stronger effect = higher value. 96,000 tested, 1.2% active. activation fold at 20 µM; in the data active = activation fold above about 2
M1 agonist = M1 muscarinic receptor agonists, primary screen, CHO-M1 cells, Fluo-4 calcium, agonist mode; Muscarinic acetylcholine receptor M1; Fluo-4 calcium fluorescence; stronger effect = higher value; B-score at 10 µM; 64,000 tested, 3% active; AID 626, 2007;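 active = fluorescence rise, raw or as B-score row- and column-corrected plate score, outside the 99.7% band of its plate's samples, either direction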
M1 agonist conf = rat M1 muscarinic receptor agonists, confirmation, CHO-M1 cells, Fluo-4 calcium, duplicate retest; shares compounds with M1 agonist; Fluo-4 calcium fluorescence, agonist mode; actives lie on both sides; fluorescence change (max-min) at 10 µM; 1,700 tested, 19% active;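 active = fluorescence change differs from the solvent-only DMSO control mean at a set confidence level in both duplicate runs; inconclusive = differs from solvent-only control mean in just one of two runs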;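 also: an EC20 dose of acetylcholine follows compound addition during the same imaging run; raw fluorescence intensity difference in instrument units with no normalization to controls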
M4 agonist ctr = agonist activity at rat M4 receptor, confirmation, counter-screen for M1 allosteric modulator project, cell-based, agonist mode. shares compounds with M1 agonist. CHO M4/Gqi5 cells, Fluo-4 calcium fluorescence; actives lie on both sides. fluorescence change (max-min) at 10 µM. 1,700 tested, 9% active;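 active = fluorescence change differing from the plate's solvent-only control wells at 99.7% confidence in both duplicates, whether higher or lower; inconclusive = differs from solvent controls in only one of two duplicates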
* = called active by the depositor; ? = inconclusive; . = no result given.

SMILES | M1 antagonist | Cav32 inh | Her2 expr inh | PLAP act | M1 agonist | M1 agonist conf | M4 agonist ctr
OCC12COC(c3ccccc3)N1C(c1ccccc1)OC2 (centres undefined) | 0.8 | 0.008 | 78 | 0.9 | 8.3* | -16 | ?
Nc1ccc2nc(-c3ccc(Cl)cc3)[nH]c2c1 | -0.67 | . | 81 | 0.9 | -2.2* | ? | -80
N#Cc1c(-c2ccc3c(c2)OCO3)csc1N | -0.048 | 0.35 | 161 | 0.8 | 3.2* | -0.042 | -29
CN(C)c1ccc(/C=C/c2ccncc2)cc1 | -0.014 | -3.7 | 145 | 0.8 | 10* | 111* | 150*
O=C(NCc1ccco1)c1cccc2ccccc12 | 0.84 | -0.44 | 90 | 0.9 | 11* | -16 | -41
CC(=O)N1CCN(c2ccccc2NC(=O)COc2cc(C)ccc2C(C)C)CC1 | -0.87 | -5.7* | 72 | 1.7 | 4.3* | -26* | -56
CCOc1ccc(N=c2scc(-c3ccccc3)n2CCO)cc1 | . | 0.63 | . | 0.9 | . | . | .
O=C(O)c1ccc(S(=O)(=O)NC2CCCc3ccccc32)cc1 (centres undefined) | 0.33 | -1.9 | 91 | 1.2 | 2.9* | ? | ?
Cc1coc2c(C)c3oc(=O)c4c(c3cc12)CCC4 | 0.099 | . | 81 | . | 0.42 | . | .
c1ccc(-c2nnc(-c3ccccc3)o2)cc1 | . | 0.33 | . | 0.9 | . | . | .
CCn1cnc2cc(NCc3ccncc3)ccc21 | -1.5 | 0.9 | 92 | 0.9 | 0.55 | . | .
CCn1c(SC(C)C(=O)OC)nnc1-c1c[nH]c2ccccc12 (centres undefined) | -0.47 | 0.98 | 97 | 1.1 | -0.96 | . | .
COc1ccc(N2CCN(c3ncnc4c3nnn4Cc3ccccc3Cl)CC2)cc1 | . | -1.5 | . | . | . | . | .
Cc1nn(CCC(=O)NNC(=S)Nc2ccc(Cl)cc2)c(C)c1[N+](=O)[O-] | . | -1.2 | . | . | . | . | .
CC(NC(=O)c1ccc(F)cc1)c1ccc2c(c1)CCCC2 (centres undefined) | . | -8.5* | . | 0.9 | . | . | .
CC(C)C(c1nnnn1C1CCCCC1)N1CCCc2ccccc21 (centres undefined) | . | 0.0017 | . | . | . | . | .
CCOc1ccc(C2/C(=C(\O)c3ccc(OC)c(OC)c3)C(=O)C(=O)N2c2cc(C)on2)cc1OC (centres undefined) | -0.14 | -0.072 | 86 | 1.1 | -0.5 | . | .
OC(COCc1ccccc1)Cn1cnc2ccccc21 (centres undefined) | . | 0.36 | . | 1.2 | . | . | .
O=C1NC(c2ccco2)Nc2sc3c(c21)CCN(Cc1ccccc1)C3 (centres undefined) | -17* | 0.037 | 78 | 1.3 | 17* | 33 | 21
Cn1c(=O)c2nc(NCc3ccccc3)cnc2n(C)c1=O | 1.3 | . | 127 | 1 | 10* | 203* | 166*
CN1CCC2(CC1)C1CN(C)CC=C1C(C#N)=C(N)C2(C#N)C#N (centres undefined) | 0.41 | . | 158 | 1.1 | 34* | 215* | 160*
O=C(CSc1n[nH]c(-c2ccccc2O)n1)N1CCCc2ccccc21 | 1.2 | -1.8 | 91 | 1 | 11* | ? | -48
O=C(CSc1ccc2nnc(-c3ccccn3)n2n1)N1CCN(c2ccccc2)CC1 | -0.58 | 0.11 | 95 | 1.3 | 3.3* | -8.5 | ?
CC(C)C(=O)Nc1ccnc(-c2cccnc2)n1 | . | 0.5 | . | 0.8 | . | . | .
COCCNC(=O)C(c1ccc(C)o1)N(CC1CCCO1)C(=O)Cn1nnc2ccccc21 (centres undefined) | -0.031 | -0.088 | 96 | 1.4 | 1.9* | ? | -50
